Screening data (PubChem BioAssay)
An excerpt weighted towards active compounds, which were near 7.2% of everything screened.
SUMO Mot1 rescue: SUMOylation pathway inhibition by Mot1-301 growth rescue; growth rescue, % at 18.8 µM; S. cerevisiae Mot1-301 growth rescue, ATP luminescence, 38.5C; percent above DMSO median, 100 means doubled; 1% of 320,000 active;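 active = every valid replicate shows activation above 250% relative to neutral control wells; inactive = the rest, any valid replicate at or below 250%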;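 also: OY570 slx delta 5 strain wells were the positive control but not used for scaling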
A1 inh: inhibitors of the anti-apoptotic protein A1, read as caspase activation | MEF A1-2A-BIM cells, Caspase-Glo 3/7 luminescence, 3 h; percent of clofoctol response, vehicle zero | 0.066% of 330,000 active | caspase activation, % (no concentration beside the values) | AID 2462;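 active = over half of replicate activation scores above 10%, or exactly half above 10 with the replicate mean above 10; inconclusive = replicate mean below 10 yet half the replicates above 10; inactive = over half of replicates below 10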
VLA-4 inh: inhibition in a human VLA-4 binding assay; VLA-4 expressing cells, ligand binding flow cytometry; 0.2% of 330,000 active; inhibition, % (about 7 µM as worked out from the volumes in the protocol); P13612; in the data active = inhibition above about 50%
Target sequence (P13612 whole entry, looked up): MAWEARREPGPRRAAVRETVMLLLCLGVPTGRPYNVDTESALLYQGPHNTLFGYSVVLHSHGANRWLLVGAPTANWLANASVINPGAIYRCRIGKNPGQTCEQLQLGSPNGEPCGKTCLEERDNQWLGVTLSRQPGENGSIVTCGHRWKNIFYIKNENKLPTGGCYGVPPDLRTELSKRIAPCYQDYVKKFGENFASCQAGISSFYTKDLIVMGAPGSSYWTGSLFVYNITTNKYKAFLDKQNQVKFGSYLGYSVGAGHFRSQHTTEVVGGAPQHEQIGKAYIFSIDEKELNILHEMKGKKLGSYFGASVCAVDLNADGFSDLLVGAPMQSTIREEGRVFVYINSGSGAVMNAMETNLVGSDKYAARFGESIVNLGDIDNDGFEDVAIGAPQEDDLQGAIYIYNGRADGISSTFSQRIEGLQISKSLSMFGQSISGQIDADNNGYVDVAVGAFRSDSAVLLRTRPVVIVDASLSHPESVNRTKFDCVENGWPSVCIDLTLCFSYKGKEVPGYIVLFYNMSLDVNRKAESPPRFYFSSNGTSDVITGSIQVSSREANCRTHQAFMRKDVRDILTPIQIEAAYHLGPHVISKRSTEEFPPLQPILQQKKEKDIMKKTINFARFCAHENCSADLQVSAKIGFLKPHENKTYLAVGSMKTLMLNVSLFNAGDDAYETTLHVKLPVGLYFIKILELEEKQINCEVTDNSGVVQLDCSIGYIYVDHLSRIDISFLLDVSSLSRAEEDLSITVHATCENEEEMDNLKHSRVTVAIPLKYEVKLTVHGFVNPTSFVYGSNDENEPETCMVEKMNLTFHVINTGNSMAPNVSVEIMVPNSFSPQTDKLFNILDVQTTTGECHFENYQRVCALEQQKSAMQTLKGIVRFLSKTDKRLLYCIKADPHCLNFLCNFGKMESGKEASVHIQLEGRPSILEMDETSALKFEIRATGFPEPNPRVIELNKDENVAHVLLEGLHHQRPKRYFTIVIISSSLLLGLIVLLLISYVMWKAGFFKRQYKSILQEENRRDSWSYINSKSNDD
Efflux pump inh: antifungal efflux pump inhibition, Nile Red retention; S. cerevisiae Candida pump triplex; inhibition, % at 10 µM; 0.44% of 330,000 active; AID 485275;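 active = plate passing quality check with inhibition over a set limit, or well fluorescence over plate mean plus 4 SD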;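 also: Nile Red retained in pooled yeast measured as flow cytometry median fluorescence; 0% = buffer negative control and 100% = Enniatin B positive control; higher means more Nile Red kept so more efflux inhibition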
ALR inh: human ALR oxidase inhibition via reduced H2O2; P55789; purified ALR, DTT oxidation, H2O2 HRP-luminol luminescence; inhibition, % (no concentration beside the values); 3.8% of 290,000 active;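 active = mean replicate inhibition above about 79%, with every replicate also reaching it, limit read from the data; inconclusive = only one of the two criteria met; inactive = mean below limit and not every replicate reaching it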
AHR act: activators of human aryl hydrocarbon receptor; P35869; AHR-responsive luciferase reporter cells, luminescence; activation, % at 5 µM; 2.5% of 320,000 active; in the data active = activation above about 47%;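 also: 0% = vehicle wells and 100% = reference agonist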
* marks the source's active call; other numbers are inactive results; ? = inconclusive; · = not tested or not shown.

SMILES	SUMO Mot1 rescue	A1 inh	VLA-4 inh	Efflux pump inh	ALR inh	AHR act
COc1cccc(-n2cnc3cccc(N)c32)c1	0.6	0.2	11.3	0.1	87.1*	6.8
NC(=O)c1ccc(Oc2ccc3c(c2)CCC3)c([N+](=O)[O-])c1	-7.9	0.1	-6.1	0.1	3.7	0.0
COc1ccc([C@H]2CC(=O)C=C(c3ccc(OC)nc3)C2)cc1	-12.9	0.2	14.3	-0.1	2.9	8.4
Cc1c(NC(=O)c2cccs2)cccc1NC(=O)c1cccs1	5.4	-1.0	20.3	0.1	-7.7	·
CCC(C)CCN1C(N(C)C)=NC[C@@H]1C (some centres undefined)	317.7*	-0.9	-5.2	0.2	7.1	0.0
Cc1ccsc1C1C(C#N)=C(N)N(N(C)C)C2=C1C(=O)CC(C)(C)C2 (centres undefined)	4.2	0.4	-3.3	0.0	·	2.1
CC(=O)Nc1ccc(S(=O)(=O)N(C)CC(=O)OCC(=O)N2CCCC2=O)cc1	-9.0	-0.4	3.9	0.0	-1.2	0.9
CCN(CC)c1nc(Nc2ccc([N+](=O)[O-])cc2)nc(N(CC)CC)n1	-9.5	-0.3	4.4	0.1	-3.1	9.4
CCCN(CCC)C(=O)C[n+]1cccc(/C=N/O)c1	7.4	0.5	2.7	0.0	-2.5	-0.9
CC(OC(=O)c1cnc2ccccc2n1)c1ccccc1Cl (centres undefined)	7.1	0.6	4.8	0.1	-6.9	0.3
O=C(CSc1ccc(C(F)(F)F)cc1[N+](=O)[O-])Nc1ccc2ccccc2c1	9.6	0.5	26.0	0.3	99.1*	10.0
O=C(CCC(=O)Nc1ccc(F)cc1)N/N=C/c1c[nH]c2ccccc12	140.3	0.9	13.6	-0.1	·	50.3*
COc1ccc(CNc2ccc(N3CCOCC3)cc2)cc1	-1.8	0.6	-0.1	0.1	98.9*	9.3
COCCn1c(=S)[nH]c2ccc(N(C)C)cc2c1=O	52.6	-0.8	-0.6	0.1	97.5*	38.7
CCOC(=O)c1c(C)[nH]c(C)c1S(=O)(=O)NCc1ccc(OCC)cc1	28.2	0.9	5.6	0.1	-0.7	6.3
Cc1ccc(C(=O)N2CCCC(Nc3ccc(F)c(F)c3)C2)cn1 (centres undefined)	-4.7	0.0	7.3	0.1	13.7	-2.4
Cc1cc(C)c(C#N)c(Oc2ccc(F)cc2)n1	-2.3	1.0	-5.0	0.1	-3.5	-4.2
CCN(C(=O)COC(=O)CNS(=O)(=O)c1ccccc1)c1ccccc1	-19.6	-0.2	11.5	0.1	-2.9	3.5
Cc1ccc(C2=NN(CC(=O)NCCC(C)C)C(=O)CC2)cc1	-10.3	0.2	4.1	0.0	-5.8	3.6
O=C(NCc1ccccn1)c1ccc2c(c1)N(Cc1ccccc1)CCS2	195.8	0.5	0.6	-0.1	98.1*	5.7
CCN(CC)c1ccc(NC(=O)C2=CCN(S(=O)(=O)c3ccc(F)cc3)CC2)c(C)c1	-5.0	0.0	-12.8	-0.4	86.7*	-1.2
CNC(=O)c1cccc(NC(=O)C(C)c2ccc3cc(OC)ccc3c2)c1 (centres undefined)	78.9	0.7	2.1	1.4	-14.3	9.6
CC(C)CC[n+]1ccn(-c2nc3ccccc3nc2[N-]S(=O)(=O)c2ccc(Cl)cc2)c1	-4.9	-0.3	-0.1	0.0	-17.8	-1.4
O=C(N/N=C/c1cc([N+](=O)[O-])ccc1O)c1ccc(COc2ccc3c(c2)CCC3)o1	10.4	2.7	21.5	-0.1	-4.7	·
O=C1Nc2ccccc2Nc2ncccc21	357.6	0.0	7.1	0.0	·	0.5
SMILES	SUMO Mot1 rescue	A1 inh	VLA-4 inh	Efflux pump inh	ALR inh	AHR act
CC(=O)c1ccc(OCC(=O)N2CCCC(Nc3ccc(C)c(C)c3)C2)cc1 (centres undefined)	150.3	0.2	-15.7	0.0	84.6*	27.5
CCc1ccccc1NC(=O)C1=CC(c2cccs2)=NS(=O)(=O)N1C	0.1	·	-13.2	0.0	-10.0	5.7
CCCOc1ccc(C(=O)NC(=S)NNC(=O)c2c(-c3ccccc3)noc2C)cc1	7.2	-0.5	11.1	-0.1	99.8*	5.9
Cc1ccn2cc(CSc3ccccc3N)nc2c1	4.3	-1.1	28.9	-0.1	28.8	20.8
Cc1c(NC(=O)OCCNC(=O)COc2ccc(Cl)cc2Cl)sc(=S)n1C	-2.2	-0.1	-13.5	0.0	97.5*	8.9
Cc1cccc(NC(=O)c2ccc(NCC3CCCO3)c([N+](=O)[O-])c2)c1 (centres undefined)	4.1	-0.2	20.7	0.0	-5.6	-3.1
Cc1cc(=O)oc(C)c1C(=O)Nc1cccc2nonc12	323.7*	-0.1	3.7	0.0	4.7	0.8
Oc1c(Cl)cc(Cl)cc1C=Nc1ccc2c(c1)OCCO2	-18.4	0.5	8.2	-0.1	-5.4	15.2
CCOCc1nnc(NC(=O)c2ccc3c(c2)OCO3)s1	-2.9	-2.8	4.5	0.5	-0.2	121.7*
O=C(Nc1ccc2snnc2c1)N1CCN(c2ccccc2)CC1	-29.4	-1.2	17.7	-0.1	98.7*	-14.7
CCN(CCCNC(=O)C1CCC(=O)N1C(C)C)c1cccc(C)c1 (centres undefined)	366.5	0.5	-2.2	-0.1	99.1*	1.4
Cc1ccc(C(C)C)c(OCC(=O)NNCC(=O)Nc2cccc(F)c2)c1	228.8	0.6	11.6	-0.3	-1.1	3.3
O=C(NCC1CCCO1)c1ccc2c(c1)N(Cc1ccccc1)CCS2 (centres undefined)	44.7	-1.2	0.5	0.0	98.7*	5.0
O=C(CSc1nnc(Cc2ccccc2)n1-c1ccccc1)NNC(=O)Cc1ccccc1	1.5	-0.1	13.7	-0.1	98.3*	-1.0
CN1/C(=C\C=Nc2cc(S(=O)(=O)N3CCOCC3)ccc2N2CCOCC2)C(C)(C)c2ccccc21	-12.4	0.3	8.8	0.2	33.3	-5.1
CCC(C)N(C(=O)CSc1ccc(NC(C)=O)cc1)C1CCS(=O)(=O)C1 (centres undefined)	249.8	0.6	0.0	-0.1	88.4*	-0.8
COc1ccc(CCNC(=S)NC(=O)c2ccccc2)cc1C	-0.8	-0.6	3.2	-0.1	-1.8	3.4
CSc1nsc(N/N=C/c2ccccc2)c1C#N	·	-0.6	17.6	0.1	-1.7	60.0*
CC1=NN(C(N)=S)C(=O)C1N=Nc1ccc([N+](=O)[O-])cc1 (centres undefined)	-14.4	-6.2	9.2	-0.1	79.1*	0.3
O=C(Cc1coc2cc(O)ccc12)NNC(=O)c1cccs1	17.2	0.0	13.1	0.1	99.0*	3.1
CC(C)(C)OC(=O)N[C@@H](Cc1ccccc1)[C@H](O)c1ccco1	2.0	0.0	13.4	0.0	40.1	1.8
CCc1cc2ccc(OC)cc2nc1SCC(=O)NNC(=O)c1ccco1	-5.1	0.9	7.2	-0.2	48.6	52.6*
O=C(CSc1nc2ccccc2[nH]1)N1CCN(c2ccccc2)CC1	-1.7	0.2	-24.3	-0.2	98.6*	0.4
CCC(=O)Nc1nc(-c2ccc3c(c2)OCCO3)cs1	14.8	-6.0	-20.5	-0.3	86.1*	13.4
